Source: PubChem BioAssay
ELG1 repair inh: qHTS screen for small molecules that inhibit ELG1-dependent DNA repair in human embryonic kidney (HEK293T) cells expressing luciferase-tagged ELG1 | HEK293T ELG1-luciferase reporter, luminescence, 16 h; DNA damage induced by 5-fluorouridine | 330,000 tested, 2.3% active | Potency, µM (doses to about 46.1 µM), for the others: top-dose activity change, negative = inhibition, actives largely listed as inhibitors | AID 504467, 2011; note: % is set by controls: 0 for no effect and ±100 for the full control effect; nearly all actives have a fitted effect of over 55% in size
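Overnight (16 hr) co-exposure of 2,000 cells/well to 5-fluorouridine and compound at 37 °C preceded detection. Luciferase was quantified via ONE-Glo luminescence; loss of signal denotes inhibition.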
NPC1 prom act: qHTS Assay for NPC1 Promoter Activators; 320,000 tested, 2.4% active; Huh7 NPC1 promoter luciferase reporter, 24 h; AID 485313, 2010; Potency, µM (doses to about 9.22 µM), for inactives: at the highest dose activation, hits mostly activators; note: % of control where 0% means no effect; nearly all actives have a fitted effect of over 60% in size
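Stable NPC1-promoter luciferase Huh7 line; cpd (DMSO) 24 h, 37 °C, 5% CO2; Amplite luciferase reagent 10 min RT; luminescence readout. qHTS format.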
SMN2 splice enh: qHTS Assay for Enhancers of SMN2 Splice Variant Expression; 210,000 tested, 2.8% active; Potency, µM (series often up to 46.1 µM), without a hit: at the highest dose activity change, positive = activation, usual class: activators; HEK293 SMN2-luciferase splicing reporter, luminescence, 30-36 h; note: % of control where 0% means no effect; nearly all actives have a fitted effect of over 55% in size
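HEK293 cells carry an SMN2 minigene-luciferase reporter in which exon 7 inclusion puts luciferase in frame. Cells were seeded at 2000 cells/well, attached for 10-12 hours, then exposed to compounds for 30-36 hours at 37C before ONE-Glo luminescence.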
ELG1 genotox: qHTS screen for small molecules that induce genotoxicity in human embryonic kidney (HEK293T) cells expressing luciferase-tagged ELG1. HEK293T ELG1-luciferase reporter, luminescence, 16 h. Potency, µM (highest dose often 46 µM), for inactives: at the highest dose activity change, positive = activation, usual class: activators. 330,000 tested, 1.3% active. AID 504466, 2011; note: % of control where 0% means no effect; nearly all actives have a fitted effect of over 60% in size
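ELG1-luciferase HEK293T cells, 2,000/well; compound pinned in; 16 hr, 37 °C, 5% CO2; ONE-Glo, 30 min RT; luminescence on CCD imager.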
FLuc counter: qHTS profiling assay for firefly luciferase inhibitor/activator using purifed enzyme and Km concentrations of substrates (counterscreen for miR-21 project); purified FLuc, Km substrates, luminescence inhibition; Potency, µM (series often up to 57.5 µM), for inactives: top-dose activity change, negative = inhibition, actives largely listed as inhibitors; 360,000 tested, 6.9% active; AID 588342, 2011;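 note: plate controls were vehicle for no effect and reference inhibitor for full effect; nearly all actives have a fitted effect of over 55% in size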
Target sequence (P08659 whole entry, looked up): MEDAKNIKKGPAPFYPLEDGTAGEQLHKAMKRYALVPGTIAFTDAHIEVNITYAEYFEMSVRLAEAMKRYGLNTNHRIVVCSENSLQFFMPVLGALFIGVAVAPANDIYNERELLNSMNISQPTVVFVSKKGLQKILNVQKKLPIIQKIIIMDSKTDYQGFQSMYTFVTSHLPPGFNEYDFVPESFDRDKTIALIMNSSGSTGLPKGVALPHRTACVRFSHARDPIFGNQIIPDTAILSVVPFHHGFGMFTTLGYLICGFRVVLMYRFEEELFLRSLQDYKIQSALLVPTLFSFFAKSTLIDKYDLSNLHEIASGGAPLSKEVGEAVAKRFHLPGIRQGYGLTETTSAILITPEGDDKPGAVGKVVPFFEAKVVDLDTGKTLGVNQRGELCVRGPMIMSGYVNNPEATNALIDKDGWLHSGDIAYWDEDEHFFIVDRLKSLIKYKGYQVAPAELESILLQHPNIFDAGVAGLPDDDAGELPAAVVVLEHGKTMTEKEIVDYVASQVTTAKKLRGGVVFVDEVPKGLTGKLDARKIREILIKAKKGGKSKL
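Purified P. pyralis luciferase, 10 nM final, with Km-level 10 uM D-luciferin and 10 uM ATP in 50 mM Tris acetate pH 7.5, 10 mM Mg acetate, 0.01% Tween-20, 0.05% BSA; 6-point qHTS titration about 60 µM downward; luminescence read.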
Rab9 prom act: qHTS Assay for Rab9 Promoter Activators; Huh7 Rab9 promoter-luciferase reporter, luminescence, 24 h; Potency, µM (top dose mostly 9.22 µM), without a hit: at the top dose activation, negative = inhibition, hits mostly activators; 320,000 tested, 2.8% active; AID 485297, 2010; note: % of control where 0% means no effect; nearly all actives have a fitted effect of over 60% in size
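Luminescence read-out: Huh7 cells stably expressing Rab9-luciferase, treated 24 h with compound at 37 °C, then lysed with luciferase reagent for 10 min at ambient before reading.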
ELG1 FLuc counter: qHTS screen for small molecules that inhibit ELG1-dependent DNA repair: Hit Confirmation in Cell-Based Luciferin Assay; shares compounds with ELG1 repair inh; Potency, µM (series often up to 46.1 µM), without a hit: top-dose activity change, negative = inhibition, most hits filed as inhibitors; AID 624247, 2012; 350 tested, 3% active; cell-free firefly luciferase luminescence counter-screen, ViewLux; note: % is set by controls: 0 for no effect and ±100 for the full control effect
ELG1-Luc inh: HTS assay for small molecules that inhibit ELG1-dependent DNA repair in human embryonic kidney (HEK293T) cells expressing luciferase-tagged ELG1: Hit Confirmation; shares compounds with ELG1 repair inh; HEK293T ELG1-luciferase levels, luminescence; cells co-treated with 5-fluorouridine; Potency, µM (series often up to 46.1 µM), inactives show at the top dose activity change, negative = inhibition, usual class: inhibitors; 670 tested, 68% active; AID 624248, 2012; note: % is set by controls: 0 for no effect and ±100 for the full control effect; nearly all actives have a fitted effect of over 55% in size
ELG1 MMS Luc: MMS-stimulated human ELG1 repair inhibition, confirmed; shares compounds with ELG1 repair inh; 670 tested, 53% active; Potency, µM (highest dose often 46.1 µM), for the others: at the top dose activity change, negative = inhibition, hits mostly inhibitors; HEK293T luciferase-tagged ELG1 level, MMS stimulated; note: % is set by controls: 0 for no effect and ±100 for the full control effect; nearly all actives have a fitted effect of over 60% in size
ELG1 5FU viab: qHTS screen for small molecules that inhibit ELG1-dependent DNA repair: Hit Confirmation with 5FU Viability; shares compounds with ELG1 repair inh; cell viability with 5-FU, ELG1-dependent repair; Potency, µM (titrated, usually from 46.1 µM), for inactives: at the highest dose activity change, negative = viability loss, actives largely listed as cytotoxic; 670 tested, under 10 active;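 note: ELG1-luc HEK293T cells cotreated with 5-fluorouridine at 10 µM final; viability measured 16 h after compound addition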
ELG1 MMS viab: qHTS screen for small molecules that inhibit ELG1-dependent DNA repair: Hit Confirmation with MMS Viability | shares compounds with ELG1 repair inh | Potency, µM (titrated, usually from 46.1 µM), without a hit: top-dose activity change, negative = viability loss, most hits filed as cytotoxic | 670 tested, 33% active | AID 624251, 2012 | Cell viability with MMS, ELG1-dependent DNA repair;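 note: ELG1-luc HEK293T cells co-treated with 10 µM MMS; viability read 16 h after compound addition; % is set by controls: 0 for no effect and ±100 for the full control effect; nearly all actives have a fitted effect of over 60% in size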
ELG1 unstim viab: qHTS screen for small molecules that inhibit ELG1-dependent DNA repair: Hit Confirmation with Unstimulated Viability Assay. shares compounds with ELG1 repair inh. cell viability counter-screen, unstimulated, luminescence. Potency, µM (highest dose often 45.9 µM), for inactives: top-dose activity change, negative = loss of viability, most hits filed as cytotoxic. 900 tested, 8% active;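 note: compound exposure lasted 16 hours before reading; % is set by controls: 0 for no effect and ±100 for the full control effect; nearly all actives have a fitted effect of over 55% in size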
FLuc enzyme: qHTS screen for small molecules that inhibit ELG1-dependent DNA repair: Hit Confirmation in Biochemical Luciferin Assay. AID 624253, 2012. Potency, µM (doses to about 57.5 µM), without a hit: top-dose activity, negative = inhibition, hits mostly inhibitors. purified firefly luciferase, luminescence counter-screen. 350 tested, 10% active. shares compounds with ELG1 repair inh; note: % is set by controls: 0 for no effect and ±100 for the full control effect
Numbers without * were called inactive; ? = inconclusive; nt = no result shown; [ ] = another dose, or the depositor's remark. Rows were chosen to be rich in hits. Some 9.3% of all compounds tested hit in one or more screens of this group. Calls come from the whole dose curve; as a rule, active = well fitted curve in the direction sought with a large enough effect; inconclusive = small, poorly fitted or top-dose-only effect, or another doubt; inactive = no such curve, though single readings can be large; an effect the other way counts as inactive or inconclusive. Potency is the fitted concentration of half-maximal effect.

SMILES | ELG1 repair inh | NPC1 prom act | SMN2 splice enh | ELG1 genotox | FLuc counter | Rab9 prom act | ELG1-Luc inh | ELG1 MMS Luc | ELG1 5FU viab | ELG1 MMS viab | ELG1 unstim viab | others
Cc1ccccc1NC(=S)NCC1CCC(CNC(=S)Nc2ccccc2C)CC1 (stereo unspecified) | ? | 10.7% | nt | -5.8% | -4.3% | -2.7% | nt | nt | nt | nt | nt
Cc1ccc([N+](=O)[O-])cc1Nc1nc(N2CCOCC2)nc(N2CCOCC2)n1 | 16.4µM* | -4.1% | -16.1% | -9.6% | -6.0% | -4.5% | 8.89µM* | ? | ? | ? | ? | ELG1 FLuc counter=62.4%;FLuc enzyme=-6.4%
O=C(c1cn(Cc2ccccc2)nc1-c1ccc(Cl)cc1)N1CCN(c2ccccn2)CC1 | ? | 2.9% | nt | -8.8% | 1.7% | -2.5% | nt | nt | nt | nt | nt
COc1cc2c(cc1OC)-c1cc(N3CCc4ccccc43)nc(=O)n1CC2 | ? | 1.9% | nt | 2.1% | ? | -1.5% | 2.81µM* | 26.1% | ? | ? | ?
CCN(CC)S(=O)(=O)c1cccc(-n2c(O)c(C=Nc3ccccc3C(=O)O)c3ccccc3c2=O)c1 | 5.8µM* | -6.2% | nt | -8.0% | -8.7% | 14.5% | 0.353µM* | 0.353µM* | -27.1% | 0.397µM* | 0.445µM*
Cc1ccc(S(=O)(=O)NCC(=O)N(CC(=O)NCc2ccco2)Cc2ccc3c(c2)OCO3)cc1 | -1.7% | 8.4% | 6.4% | 5.8% | 7.9% | 11.9% | nt | nt | nt | nt | nt
CC1(C)Cc2nc3nc(SCC(=O)NCCc4ccccc4)n(-c4ccccc4)c(=O)c3cc2CO1 | 4.61µM* | 1.1% | -6.4% | -3.1% | 2.1% | -1.5% | ? | 26.4% | ? | 0.2% | ?
Nc1ncc([N+](=O)[O-])c(N2CCCCCC2)n1 | 2.31µM* | 13.0% | nt | -26.4% | 0.6% | -2.4% | 4.45µM* | 12.5µM* | -14.4% | -0.5% | -13.4%
CN1CCN(C(=S)Nc2cccc(Cl)c2)CC1 | 20.5% | 1.1% | -12.4% | 1.0% | -0.8% | 2.6% | nt | nt | nt | nt | nt
Cc1ccc(-c2nc(NC(=O)c3cc(C(C)(C)C)nn3C)sc2C)cc1Cl | 4.61µM* | -4.5% | nt | -4.9% | -2.2% | -8.8% | ? | -18.9% | 2.5% | ? | ?
COC(=O)[C@H](COC(C)(C)C)NC(=O)O[C@H]1C(=O)c2cc(OC)ccc2O[C@@H]1c1ccc(OC)c(Br)c1 | nt | nt | 5.9% | nt | nt | nt | nt | nt | nt | nt | nt
COc1ccc(-c2nc3c(c(SCC(=O)N4CCOCC4)n2)Cc2c(CO)cnc(C)c2O3)cc1 | 1.3µM* | -0.5% | nt | -2.2%[9.26 µM] | 0.2% | -1.1% | 3.54µM* | ? | 5.5% | -1.9% | -15.9% | ELG1 FLuc counter=20.1%;FLuc enzyme=0.1%
COc1ccc2c(c1OC)C(=O)N1c3ccccc3C(=O)N(c3ccc(F)cc3)C21 (stereo unspecified) | ? | -1.6% | -19.6% | -16.9% | 0.5% | -9.7% | 5µM* | 7.92µM* | -2.0% | ? | ? | ELG1 FLuc counter=?;FLuc enzyme=-3.1%
COc1cc(/C=N/NC(=O)c2ccc(CN3c4cccc5cccc(c45)S3(=O)=O)cc2)cc(OC)c1O | 3.26µM* | -4.5% | -26.7% | -1.0% | -2.7% | -2.2% | 3.53µM* | 22.3µM* | ? | 25µM* | ?
Cc1nn(-c2ccccc2)c2c1C(O)n1c(nc3ccccc31)S2 (stereo unspecified) | 2.59µM* | 4.3% | 24.6% | -35.0% | -14.9% | 14.5% | 15.8µM* | 11.2µM* | ? | 25µM* | ?
COc1ccccc1N1C(=O)CCC1(C#N)c1ccccc1 (stereo unspecified) | nt | nt | ? | nt | 3.1% | nt | nt | nt | nt | nt | nt
Nc1cnn(Cc2ccc(F)cc2)c1 | -26.6% | -1.7% | -2.1% | -2.6% | 1.7% | -3.8% | nt | nt | nt | nt | nt
O=c1[nH]c(=O)n([C@@H]2O[C@H](CO)[C@@H](O)[C@H]2O)cc1F | nt | nt | nt | nt | nt | nt | nt | nt | nt | nt | ?
Cc1ccc(C2=NN(C(=O)CCl)C(c3ccco3)C2)o1 (stereo unspecified) | 2.31µM* | -42.7% | nt | -17.2% | 2.1% | -51.4% | 22.3µM* | 3.97µM* | ? | 7.05µM* | ?
COc1ccccc1Nc1nc(N2CCOCC2)nc(N2CCOCC2)n1 | 1.64µM* | -4.6% | nt | -7.7% | 1.6% | -4.2% | 7.92µM* | 1.7% | ? | -2.1% | -7.9% | ELG1 FLuc counter=0.1%;FLuc enzyme=3.6%
CC(Oc1ccccc1)C(=O)Nc1ccc(NC(=O)c2ccccc2)cc1 (stereo unspecified) | 9.7% | -0.5% | nt | ? | 0.0% | 1.5% | nt | nt | nt | nt | nt
